An excerpt weighted towards active compounds, which were near 7.3% of everything screened.
ELG1 genotox: qHTS screen for small molecules that induce genotoxicity in human embryonic kidney (HEK293T) cells expressing luciferase-tagged ELG1 | Potency, µM (titrated, usually from 46 µM), actives largely listed as activators | 330,000 tested, 1.3% active | AID 504466, 2011 | HEK293T ELG1-luciferase reporter, luminescence, 16 h; also: nearly all actives have a fitted effect of over 60% in size
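Luminescence read-out: rising ELG1-luciferase signal, reflecting elevated ELG1 protein under genetic stress, flags genotoxic compounds. Cells were treated for 16 hr at 37 °C before ONE-Glo detection.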
NPC1 promoter act: qHTS Assay for NPC1 Promoter Activators; Huh7 NPC1 promoter luciferase reporter, 24 h; Potency, µM (top dose mostly 9.22 µM), usual class: activators; 320,000 tested, 2.4% active; AID 485313, 2010; also: nearly all actives have a fitted effect of over 60% in size
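NPC1 promoter–luciferase Huh7 cells; 24 h compound; luminescence.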
uPA surface inh: qHTS for Inhibitors of Cell Surface uPA Generation. cell surface uPA generation assay, qHTS. Potency, µM (series often up to 38.3 µM), actives largely listed as inhibitors. 330,000 tested, 0.31% active. AID 540303, 2011; active = well fitted inhibition curve with a large enough effect; inconclusive = small, poorly fitted or top-dose-only effect; inactive = no such curve, though single readings can be large or run the other way; tested in mouse RAW 264.7 cells; also: nearly all actives have a fitted effect of over 55% in size
SMN2 splice enh: qHTS Assay for Enhancers of SMN2 Splice Variant Expression. HEK293 SMN2-luciferase splicing reporter, luminescence, 30-36 h. 210,000 tested, 2.8% active. AID 1458, 2008. Potency, µM (titrated, usually from 46.1 µM), most hits filed as activators; also: nearly all actives have a fitted effect of over 55% in size
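qHTS luciferase splicing reporter: luminescence rises when SMN2 exon 7 is included in transfected HEK293 cells. Compound exposure lasted 30-36 h at 37C, with 4.5 mM final sodium butyrate as control, followed by a ONE-Glo read.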
FLuc counter: qHTS profiling assay for firefly luciferase inhibitor/activator using purifed enzyme and Km concentrations of substrates (counterscreen for miR-21 project). Luciferin 4-monooxygenase (Photinus pyralis), P08659. purified FLuc, Km substrates, luminescence inhibition. Potency, µM (titrated, usually from 57.5 µM), hits mostly inhibitors. 360,000 tested, 6.9% active. AID 588342, 2011; also: nearly all actives have a fitted effect of over 55% in size
Target sequence (P08659 whole entry, looked up): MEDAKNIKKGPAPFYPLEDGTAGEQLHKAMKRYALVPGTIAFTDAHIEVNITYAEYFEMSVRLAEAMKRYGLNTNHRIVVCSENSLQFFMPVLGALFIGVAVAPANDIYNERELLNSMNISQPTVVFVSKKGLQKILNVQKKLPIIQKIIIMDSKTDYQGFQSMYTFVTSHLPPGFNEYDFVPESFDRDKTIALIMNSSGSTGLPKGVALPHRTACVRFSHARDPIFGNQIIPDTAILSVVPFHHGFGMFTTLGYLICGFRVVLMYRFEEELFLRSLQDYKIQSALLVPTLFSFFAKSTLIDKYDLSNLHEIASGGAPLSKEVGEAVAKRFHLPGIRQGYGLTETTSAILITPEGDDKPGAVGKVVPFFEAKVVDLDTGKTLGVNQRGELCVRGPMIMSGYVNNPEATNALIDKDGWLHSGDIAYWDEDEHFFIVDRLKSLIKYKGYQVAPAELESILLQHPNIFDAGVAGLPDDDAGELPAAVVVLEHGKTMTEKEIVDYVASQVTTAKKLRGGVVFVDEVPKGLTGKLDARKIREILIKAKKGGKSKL
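Purified P. pyralis luciferase, 10 nM final, with Km-level 10 uM D-luciferin and 10 uM ATP in 50 mM Tris acetate pH 7.5, 10 mM Mg acetate, 0.01% Tween-20, 0.05% BSA; 6-point qHTS titration about 60 µM downward; luminescence read.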
Rab9 promoter act: qHTS Assay for Rab9 Promoter Activators; 320,000 tested, 2.8% active; AID 485297, 2010; Potency, µM (top dose mostly 9.22 µM), most hits filed as activators; Huh7 Rab9 promoter-luciferase reporter, luminescence, 24 h; also: nearly all actives have a fitted effect of over 60% in size
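Cells were plated at 1500 per well in reduced-serum medium with 10% FBS and left 2 h. Compound in DMSO was then added for 24 h at 37 °C. Reporter signal was read by luminescence after 10 min with luciferase detection reagent.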
Hits are given with their value; n = inactive; u = inconclusive; x = no result shown; [ ] = dose if it differs, or a comment. Unless noted, calls follow the shape of the dose curve; as a rule, active = well fitted curve in the direction sought with a large enough effect; inconclusive = small, poorly fitted or top-dose-only effect, or another doubt; inactive = no such curve, though single readings can be large; an effect the other way counts as inactive or inconclusive.

SMILES | ELG1 genotox | NPC1 promoter act | uPA surface inh | SMN2 splice enh | FLuc counter | Rab9 promoter act
c1ccc(-c2nnc(-c3ccccc3)nn2)cc1 | u | 3.2µM | n | x | 0.38µM | 1.3µM
O=C1/C(=C/c2cccnc2)SC(=NCc2ccccc2)N1Cc1ccccc1 | n | n | n | n | n | n
Cc1cc(Br)ccc1OCc1nc(-c2cccnc2)no1 | 21µM | n | n | u | u | u
Cc1nc(NCc2ccccc2)c2nc(-c3ccccc3)n(CCN3CCOCC3)c2n1 | x | x | x | n | x | x
CCOC(=O)C1CCN(C(c2ccccc2)c2c(O)cc(C)n(Cc3ccco3)c2=O)CC1 (stereo not given) | x | x | x | x | n | x
Cc1cc(C(C)(C)C)cc(C)c1C[n+]1ccc2ccccc2c1 | n | n | 4.5µM | x | n | n[1.84 µM]
Cc1ccc(NC(=O)CCS(=O)(=O)c2ccc(Br)s2)c(Br)c1 | x | x | x | n | n | x
COc1ccc(NC(=O)Nc2ccccc2SC)c(OC)c1 | n | n | n | n | n | n
COc1ccc(/C=N/NC(=O)c2cc(C34CC5CC(CC(C5)C3)C4)[nH]n2)cc1O | u | n | n | n | 15.1µM | n
COc1cccc(NC(=O)CSc2cc(C)c3ccccc3n2)c1 | x | x | x | n | n | x
Cc1cc(C(=O)CSc2nnnn2C)c(C)n1-c1ccc2c(c1)OCCO2 | 10µM | 3.16µM | n | u | 23.9µM | 2.51µM
Cc1cccc(OCC(=O)Nc2cccc(C(=O)OCc3cc(=O)n4nc(C(C)C)sc4n3)c2)c1 | x | x | x | x | n | x
CC(=O)c1ccc(NC(=O)CSc2cn(CC(=O)N(C(C)C)C(C)C)c3ccccc23)cc1 | x | x | x | x | n | x
O=C(NC1CCCCC1)c1c2c(nc3ccccc13)CCC2 | n | n | n | n | n | n
COc1cccc(C(=O)NCC2CCCN2S(=O)(=O)c2ccccc2)c1 (stereo not given) | n | n | n | x | n | n
Cc1nc2ccccc2oc1=O | x | x | x | n | x | x
CC1(C)OC2CC3C4CC(F)C5=CC(=O)C=C[C@@]5(C)[C@@]4(F)C(O)C[C@@]3(C)[C@]2(C(=O)CO)O1 (stereo not given in full) | x | x | x | n | x | x
CCc1ccc(/C=C2/Sc3ccccc3N(CC(=O)NCC3CCCO3)C2=O)cc1 (stereo not given) | n | n | n | x | 19µM | n
O=C(Nc1ccc2c(c1)OCO2)C1COc2ccccc2O1 (stereo not given) | u | u | n | u | 17µM | 2.8µM
O=C(Nc1ccccc1)O[C@@H]1C[C@H]2CCCC(=O)N3CC[C@@H](C1)[C@@H]23 | x | x | n | x | x | x
O=C(NCc1ccccc1)c1ccc(NC(=O)c2ccco2)cc1 | n | n | n | x | n | n
CCc1ccc(Nc2nnc(SCC(=O)NCCN3C(=O)CSC3=O)s2)cc1 | u | n | u | 11µM | 1.9µM | u
Cc1ccccc1Nc1c(-c2cccc(O)c2)nc2ccc(Br)cn12 | x | x | x | n | n | x
COc1cccc(-n2ccnc2SCC(=O)Nc2nc3ccc(C)cc3s2)c1 | x | x | x | x | n | x
CCCCCn1cnc2sc(CC)cc2c1=O | u | u | n | 13µM | 24µM | 2.8µM
SMILES | ELG1 genotox | NPC1 promoter act | uPA surface inh | SMN2 splice enh | FLuc counter | Rab9 promoter act
CC1=C(C(=O)Nc2cccnc2)C(c2ccc(Cl)cc2)n2nc(SCc3ccccc3)nc2N1 (stereo not given) | x | x | x | n | n | x
O=C1C(c2ccncc2)=C(O)c2ccccc21 | u | 0.71µM | n | 3.2µM | 2.1µM | 4.5µM
COc1ccc(/C=C/c2nnc(NC(=O)CC(C)C)s2)cc1 | n | n | n | x | u | n
O=c1[nH]cnc2scc(-c3ccc(-c4ccccc4)cc3)c12 | 1.8µM | 1.1µM | n | 14µM | 1.2µM | 1.1µM
COc1cc(NC(=S)N2CCN(S(=O)(=O)c3ccc(C)cc3)CC2)cc(OC)c1 | n | n | n | x | n | n
C[C@@H](C(=O)Nc1ccc2c(c1)OCCO2)n1nnc2ccccc2c1=O | u | 3.5µM | n | x | 8.5µM | 3.5µM
Cc1oc(-c2ccc(Cl)cc2)nc1Cn1c(=O)cc(-c2ccccc2)c2c(C)nn(C)c21 | x | x | x | x | n | x
c1ccc(CN2CCN(C3=Nc4cccc5cccc3c45)CC2)cc1 | n | n | n | n | 10.7µM | n
